TRPML1 agonist – activates the human TRPML1 channel. Q9GZU1. TRPML1-expressing cells, Ca2+ dye fluorescence, FDSS. activation, % (concentration not given with the values). actives 0.12% (n = 410,000). AID 624414; in the data active means activation above about 50%; inconclusive means mostly about 30% to 49%; further: 0% is about no effect
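Kinetic FDSS Ca2+ read in Tet-induced TRPML1-DL cells (ABD Ca8 dye plus quencher, 45-90 min RT loading): baseline, then compound, then 110 s agonist window; EC80 agonist 54-4 at 4uM final added afterwards for a 110 s antagonist window.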
TRPV1 PAM – human TRPV1 potentiation | potentiation, % at 8.33 µM | TRPV1-expressing cells, Fluo-8 calcium influx, capsaicin EC20 potentiation | Q8NER1 | actives 0.02% (n = 320,000); in the data active means potentiation above about 80%; inconclusive means between about 30% and that limit; further: 0% is about no effect
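TRPV1-expressing cells were cultured overnight at 35.5C and loaded with Fluo-8 calcium dye for 40 to 90 min at room temperature. After a 10 s baseline, compound was added and calcium influx was read kinetically for 3 min (ex 480/em 520 nm).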
TRPV1 ag – human TRPV1 agonism | actives 0.19% (n = 320,000) | Q8NER1 | activation, % at 8.33 µM | TRPV1-expressing cells, Fluo-8 calcium influx, agonist mode; in the data active means activation above about 80%; inconclusive means between about 30% and that limit; further: 0% is about no effect
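Fluo-8 calcium influx in TRPV1-expressing cells, kinetic read (ex 480/em 520 nm). Compound added and read 3 min for agonist activity, followed by capsaicin at EC20 final and 2 min further read for enhancement.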
KCNH2 3.1 inh – blocks the human KCNH2 3.1 channel isoform. actives 0.95% (n = 340,000). activity change, % (tested at about 1.8 µM). U2OS KCNH2 3.1, thallium flux FluxOr; active compounds read low;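 active means maximum activity change below -70%; inconclusive means maximum activity change from -70% to -50%; inactive means maximum activity change above -50%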;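 further: thallium influx rate constant from kinetic fluorescence after stimulation buffer; on the % scale 0 is the no-effect control and ±100 the full control effect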
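Kinetic fluorescence (2 min after stimulation buffer) measures Tl+ influx through KCNH2 3.1 expressed by viral transduction in U2OS cells; the rate constant is normalized against DMSO controls serving as positive and negative references.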
TRPML1 blocker – human mucolipin-1 channel inhibition | Q9GZU1 | activity change, negative = inhibition, % (test concentration not listed) | actives 0.02% (n = 390,000) | TRPML1-inducible cells, Ca2+ dye fluorescence, FDSS; active compounds read low; inhibition of EC80 agonist-evoked calcium signal; in the data active means activity change below about -50%; inconclusive means between about -30% and that limit;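 further: stimulus is agonist 54-4 at its EC80 concentration; on the % scale 0 is the no-effect control and ±100 the full control effect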
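Calcium fluorescence in TRPML1-DL cells induced overnight with Tet: a 110 s read after compound pin addition, then a 110 s antagonist read after challenge with 54-4 at 4 uM final (EC80).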
hERG WT inh – blocks the wildtype human KCNH2 potassium channel; actives 0.37% (n = 340,000); Q12809; U2OS, BacMam KCNH2, thallium flux FluxOr; active compounds read low; AID 720551; activity change, % at 1.84 µM;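 active means maximum activity change below -70%; inconclusive means maximum activity change between -70% and -50%; inactive means maximum activity change above -50%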; further: on the % scale 0 is the no-effect control and ±100 the full control effect
Target sequence (Q12809 whole entry, looked up): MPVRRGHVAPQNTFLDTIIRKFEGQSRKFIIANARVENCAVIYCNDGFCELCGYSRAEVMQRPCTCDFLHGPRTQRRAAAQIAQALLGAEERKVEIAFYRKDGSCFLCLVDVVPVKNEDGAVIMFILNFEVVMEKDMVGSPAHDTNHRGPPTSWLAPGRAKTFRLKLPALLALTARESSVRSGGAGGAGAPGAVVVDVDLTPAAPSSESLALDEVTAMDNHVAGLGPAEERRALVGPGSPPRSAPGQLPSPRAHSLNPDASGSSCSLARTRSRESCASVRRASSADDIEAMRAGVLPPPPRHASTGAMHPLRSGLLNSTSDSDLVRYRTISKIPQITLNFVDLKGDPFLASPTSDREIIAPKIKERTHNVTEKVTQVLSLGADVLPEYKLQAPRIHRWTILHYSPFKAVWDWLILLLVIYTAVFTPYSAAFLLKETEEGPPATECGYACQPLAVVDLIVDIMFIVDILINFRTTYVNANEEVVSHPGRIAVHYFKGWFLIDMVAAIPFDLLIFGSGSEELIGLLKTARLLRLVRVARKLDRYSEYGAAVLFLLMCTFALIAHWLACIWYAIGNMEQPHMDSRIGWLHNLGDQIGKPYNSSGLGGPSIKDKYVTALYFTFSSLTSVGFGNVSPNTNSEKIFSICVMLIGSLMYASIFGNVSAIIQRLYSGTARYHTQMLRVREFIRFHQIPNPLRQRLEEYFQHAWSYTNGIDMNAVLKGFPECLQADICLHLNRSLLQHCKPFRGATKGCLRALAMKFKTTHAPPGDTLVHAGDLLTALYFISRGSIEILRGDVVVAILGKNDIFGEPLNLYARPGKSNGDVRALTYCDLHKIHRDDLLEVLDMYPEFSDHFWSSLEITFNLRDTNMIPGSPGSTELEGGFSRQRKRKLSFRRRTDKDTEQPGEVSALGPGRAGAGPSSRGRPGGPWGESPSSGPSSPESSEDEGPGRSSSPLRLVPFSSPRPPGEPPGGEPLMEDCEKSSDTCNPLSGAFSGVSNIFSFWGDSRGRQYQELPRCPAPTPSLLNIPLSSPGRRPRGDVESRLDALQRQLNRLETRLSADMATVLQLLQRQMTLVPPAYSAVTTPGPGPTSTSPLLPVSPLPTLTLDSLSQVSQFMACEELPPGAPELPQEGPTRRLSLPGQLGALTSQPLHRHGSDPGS
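U2OS cells transduced with wild-type KCNH2 virus are loaded with FluxOr dye for 45 min, and thallium flux is measured in kinetic reads before and after stimulation buffer. Rate constants are normalized to DMSO controls.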
* hit, by the source's call. This is a sample that favours compounds with a hit; in the whole collection about 1.3% have one here.

Results for COC(=O)c1sccc1NC(=O)c1c(-c2ccccc2)noc1C ?
TRPML1 agonist: 3.7; TRPV1 PAM: -16.8; TRPV1 ag: 23.9; KCNH2 3.1 inh: -73.6*; TRPML1 blocker: 6.8; hERG WT inh: -0.2

Results for O=C(Nc1cccc(S(=O)(=O)N2CCCCC2)c1)c1ccc2ncsc2c1 ?
TRPML1 agonist: 0.9; TRPV1 PAM: -15.7; TRPV1 ag: 84.8*; KCNH2 3.1 inh: -4.8; TRPML1 blocker: 37.5; hERG WT inh: 2.7

What do the screens show for `CCOC(=O)N1CCN(C(=S)NC2CCCCC2)CC1`?
TRPML1 agonist: 0.1; TRPV1 PAM: 1.4; TRPV1 ag: 4.8; KCNH2 3.1 inh: 12.6; TRPML1 blocker: -5.1; hERG WT inh: 22.1

Results for CCOC(=O)CNC(=O)c1ccc(C)cc1 ?
TRPML1 agonist: 0.1; TRPV1 PAM: 0.8; TRPV1 ag: 0.6; KCNH2 3.1 inh: 2.0; TRPML1 blocker: -7.7; hERG WT inh: -1.4

How did Cc1cccc(CC2C(=O)Nc3ccccc32)c1 (configuration not stated) do in these assays?
TRPML1 agonist: 1.9; TRPML1 blocker: 8.2

What do the screens show for `Cc1ccc(NC(=O)Nc2ccno2)cc1`?
TRPML1 agonist: 0.6; KCNH2 3.1 inh: -111.8*; TRPML1 blocker: -0.7; hERG WT inh: 1.2

What do the screens show for `CCOC(=O)C(C)(C)n1nnc(-c2ccc([N+](=O)[O-])cc2)n1`?
TRPML1 agonist: 1.6; TRPV1 PAM: -8.7; TRPV1 ag: 7.0; KCNH2 3.1 inh: -82.8*; TRPML1 blocker: 1.3; hERG WT inh: -4.1

What do the screens show for `CN1CCN(c2ccnc(N(C)CCCCCCN)n2)CC1`?
TRPML1 agonist: -0.3

Results for NC(=O)c1ccccc1NC(=O)NC1CCCCC1 ?
TRPML1 agonist: -0.3; TRPV1 PAM: 2.8; TRPV1 ag: 6.7; KCNH2 3.1 inh: -71.4*; TRPML1 blocker: -5.0; hERG WT inh: -3.2

What do the screens show for `O=C(NCCCN1CCN(c2ccc(F)cc2)CC1)NC12CC3CC(CC(C3)C1)C2`?
TRPML1 agonist: 0.0; TRPV1 PAM: -6.5; TRPV1 ag: 5.5; KCNH2 3.1 inh: -82.6*; TRPML1 blocker: -7.1; hERG WT inh: inconclusive

How did CCOC(=O)c1nn(-c2ccccc2)c(=O)cc1SC(C)C do in these assays?
TRPML1 agonist: -0.4; TRPV1 PAM: 2.9; TRPV1 ag: 2.1; KCNH2 3.1 inh: -72.0*; TRPML1 blocker: 5.7; hERG WT inh: -35.3

How did CN(C)c1ccc(/C=C/c2ccc3cc(N(C)C)ccc3n2)cc1 do in these assays?
TRPML1 agonist: 8.9

Results for N#Cc1cccc(Oc2ccc(S(=O)(=O)N3CCCC3)cn2)c1 ?
TRPML1 agonist: -0.2; TRPV1 PAM: 22.4; TRPV1 ag: 0.7; KCNH2 3.1 inh: inconclusive; TRPML1 blocker: 24.1; hERG WT inh: -88.7*

What do the screens show for `Cc1ccc2c(C)c(C(=O)Nc3cccnc3)oc2c1`?
TRPML1 agonist: -1.0; TRPV1 PAM: -1.9; TRPV1 ag: -4.2; KCNH2 3.1 inh: 0.6; TRPML1 blocker: -2.5; hERG WT inh: -0.4

How did CC(=O)c1cccc(NC(=O)CSc2nc(=O)n(Cc3ccco3)c3c2CCC3)c1 do in these assays?
TRPML1 agonist: -0.1; TRPML1 blocker: -5.2

What do the screens show for `Cc1ccnc(NC(=O)C2CCN(S(=O)(=O)c3ccc(Cl)c(C(F)(F)F)c3)CC2)c1`?
TRPML1 agonist: 2.2; TRPV1 PAM: -1.8; TRPV1 ag: 7.9; KCNH2 3.1 inh: -30.8; TRPML1 blocker: 8.8; hERG WT inh: -0.5

How did COc1ccc(C2(c3ccc(OC)cc3)NC(=O)N(CC(=O)Nc3ccc(OC(F)F)cc3)C2=O)cc1 do in these assays?
TRPML1 agonist: 3.1; TRPV1 PAM: 2.3; TRPV1 ag: -5.7; TRPML1 blocker: 4.5; hERG WT inh: -82.6*

What do the screens show for `Cc1ccc(N(Cc2ccccc2)C(=O)c2ccc(F)c(S(=O)(=O)N3CCOCC3)c2)cc1`?
TRPML1 agonist: -0.7; TRPV1 PAM: -20.7; TRPV1 ag: 26.0; KCNH2 3.1 inh: -93.5*; TRPML1 blocker: -15.5; hERG WT inh: -12.0

What do the screens show for `CCN1CCCC1CN(Cc1cc2ccc(C)cc2[nH]c1=O)C(=S)Nc1ccc(F)cc1` (configuration not stated)?
TRPML1 agonist: 0.3; TRPV1 PAM: 1.0; TRPV1 ag: 3.6; KCNH2 3.1 inh: -84.9*; TRPML1 blocker: 9.2; hERG WT inh: -71.3*

Results for O=C(O)c1cccc(COc2ccc3c(c2)CCC3)c1 ?
TRPML1 agonist: -0.4; TRPV1 PAM: 7.9; TRPV1 ag: -4.6; KCNH2 3.1 inh: -112.0*; TRPML1 blocker: 16.4; hERG WT inh: 6.4

How did CN(C)Cc1c(C(=O)N/N=C/c2ccc(-c3ccccc3)cc2)nnn1-c1nonc1N do in these assays?
TRPML1 agonist: 0.8; TRPV1 PAM: 25.7; TRPV1 ag: -1.9; KCNH2 3.1 inh: -93.1*; TRPML1 blocker: 21.3; hERG WT inh: -46.1

What do the screens show for `O=S(=O)(Nc1nc2ccccc2nc1Nc1ccc2c(c1)OCO2)c1ccccc1`?
TRPML1 agonist: -0.3; TRPV1 PAM: inconclusive; TRPV1 ag: -5.2; KCNH2 3.1 inh: -96.0*; TRPML1 blocker: 18.2; hERG WT inh: 6.4

Results for COc1ccc(-c2nc(Cn3c(SCc4ccccc4F)nc4ccncc43)c(C)o2)cc1OC ?
TRPML1 agonist: -0.6; TRPML1 blocker: 5.9

How did O=C1OC(c2ccccc2)(c2ccccc2)c2ccccc21 do in these assays?
TRPML1 agonist: 6.5; KCNH2 3.1 inh: -39.9; TRPML1 blocker: 31.7; hERG WT inh: -44.7

How did O=[N+]([O-])c1cccc2nc(-c3ccccc3)c(-c3ccccc3)nc12 do in these assays?
TRPML1 agonist: -0.5; TRPV1 PAM: 2.2; TRPV1 ag: 5.7; KCNH2 3.1 inh: -108.3*; TRPML1 blocker: -10.0; hERG WT inh: -132.2*

Results for OC(COCc1ccc(Cl)cc1)CN1CCN(CC(O)COCc2ccc(Cl)cc2)CC1 (configuration not stated) ?
TRPML1 agonist: 0.0; TRPV1 PAM: 0.3; TRPV1 ag: 4.3; KCNH2 3.1 inh: -88.4*; TRPML1 blocker: -8.8; hERG WT inh: 1.9

How did CCCn1ncc(CN2CCC(C(=O)Nc3cccc(-c4cccc(F)c4)c3)CC2)c1C do in these assays?
TRPML1 agonist: 4.5; TRPV1 PAM: -5.9; TRPV1 ag: 7.0; KCNH2 3.1 inh: -85.3*; TRPML1 blocker: 17.4; hERG WT inh: inconclusive
